Measurements: PubChem BioAssay (NCI)
The panel holds about 83,000 compounds, 20% with a hit somewhere; the sample as a whole holds those more often.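 Values shown are percent growth following 48 h exposure of cells in 96-well plates to a single concentration of compound; below 10 was considered active.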 Unmarked numbers belong to inactive results. Calls of active or inactive are those of the source.

Tests used:
Assay in all cases: NCI-60 one-dose screen, 48 h (100 = growth as untreated, 0 = no growth, -100 = all killed)
Details in all cases: 10 µM unless noted
[1] = tested on: NCI-H23 lung
[2] = tested on: NCI-H226 lung
[3] = tested on: NCI-H322M lung
[4] = tested on: HOP-62 NSCLC
[5] = tested on: NCI-H460 lung
[6] = tested on: HOP-92 NSCLC
[7] = tested on: NCI-H522 lung
[8] = tested on: A549/ATCC NSCLC
[9] = tested on: 786-0 renal
[10] = tested on: COLO 205 colon
[11] = tested on: DU-145 prostate
[12] = tested on: MALME-3M melanoma
[13] = tested on: MDA-MB-231 breast
[14] = tested on: RXF 393 renal
[15] = tested on: SF-268 CNS
[16] = tested on: SF-295 CNS
[17] = tested on: SF-539 CNS
[18] = tested on: UACC-257 melanoma
[19] = tested on: M14 melanoma
[20] = tested on: K-562 leukemia

Row | SMILES | growth [1] [%] | growth [2] | growth [3] [%] | growth [4] [%] | growth [5] | growth [6] | growth [7] | growth [8] | growth [9] | growth [10] | growth [11] | growth [12] [%] | growth [13] [%] | growth [14] [%] | growth [15] [%] | growth [16] | growth [17] | growth [18] [%] | growth [19] | growth [20] [%]
1 | O=C1c2c(O)cc(O)cc2-c2c(-c3ccc(O)cc3)oc3cc(O)cc1c23 | 39.9 | 61.2% | 65.2 | 22.1 | 10% | 44.6% | 11% | 43.2% | 41.8% | 86.2% | 40.9% | 54.7 | 66.8 | 62.1 | 50.7 | 29.1% | 25.2% | 67.5 | 46.1% | 
2 | COc1cc(-c2nn(-c3ccc(C(=O)O)cc3)cc2C(=O)O)ccc1O | 63 | 102% | 98.5 | 61.6 | 61.9% | 58.8% | 12% | 78.2% | 78.3% | 113% | 89.3% | 57.1 | 93.3 | 91.5 | 70.3 | 94.4% | 47.7% | 103 | 33.5% | 
3 | Oc1ccc(N=Cc2ccccc2O)cc1 | 92.3 | 113% | 90.6 | 93.6 | 96.4% | 75.3% | 81.3% | 101% | 93.4% | 120% | 103% | 73.6 | 99.7 |  | 93.4 | 107% | 79.9% |  | 94.2% | 
4 | Cc1cc2nc3[nH]c4ccccc4c3nc2cc1C | 99.6 | 96.1% | 98.7 | 94.2 | 93.8% | 67.2% | 94% | 87.2% | 79.3% | 88% | 79.4% | 76.6 | 64.4 |  | 74.6 | 102% | 70.7% |  | 101% | 
5 | CN(C)C(=S)N=Nc1c(O)[nH]c2ccccc12 | 28.2 | 4.04% (active) | 24.6 | 10.9 | -4.55% (active) | -6.97% (active) | 27.4% | -10.6% (active) | 8.93% (active) | 19.7% | 31.6% | 30.8 | 49.1 |  | 14.6 | 17.5% | 9.37% (active) |  | -6.4% (active) | 
6 | COC(=O)c1ccc(Cn2cnc3c(N)ncnc32)cc1 | 103 | 106% | 106 | 97 | 115% | 92.1% | 69.6% | 104% | 114% | 109% |  |  | 87.7 | 102 | 114 | 109% | 92.1% | 116 | 110% | 89.4
7 | Oc1cccc(-c2nc(N3CCOCC3)c3c4c(sc3n2)CCCC4)c1 | 56.3 | 61.1% | 56 | 62 | 44.1% | 11.2% |  | 51.7% | 96.7% | 103% | 37.8% | 49 | 43.2 | 16.3 | 36.8 | 75.6% | 50.6% | 69.7 | 60.7% | 69.1
8 | CCOC(=O)n1cc(-c2nonc2-c2cn(C)c3ncccc23)c2ccccc21 | 79.2 | 58.7% | 87.3 | 87.8 | 64.2% | 66.1% |  | 82% | 88.8% | 93% | 97.1% | 84.4 | 63.8 | 81.7 | 82.2 | 82.8% | 92.3% | 98 | 90.1% | 40.6
9 | CCn1c(Cc2ccccc2Nc2c(Cl)cccc2Cl)nnc1SCC(=O)NN1C(=O)/C(=C/c2cc(OC)c(O)c(OC)c2)SC1=S | 48.3 | 40.7% | 42.2 | 29.9 | 22.1% |  | -1.58% (active) | 60.9% | 26.3% | 44.9% | 48.8% | 40.4 | 60.9 | 12.9 | 36.4 | 23.5% | 13% | 63.7 |  | 19.4
10 | O=C1NC(=S)N[C@H]1CC(=O)n1cnc2ccccc21 | 92.3 | 93.6% | 105 | 93 | 104% | 96.1% |  | 105% | 102% | 111% | 109% | 98.2 | 101 | 99.7 | 100 | 100% | 99% | 116 | 96.8% | 114
11 | CC(=O)NCC1c2c(n(C)c3c(Cl)c(Cl)ccc23)C(=O)NC1(C)C (centres undefined) | 90.3 | 97.1% | 91.9 | 88.2 | 96.6% | 90.6% |  | 94.4% | 100% | 113% | 108% | 108 | 112 | 90.5 | 108 | 89.5% | 94.5% | 103 | 94.2% | 79.5
12 | COc1ccccc1Nc1nc(-c2cc3cccc(C(F)(F)F)c3oc2=O)cs1 | 18.6 | 13.4% | 33 | 25.3 | 4.14% (active) | 26.9% |  | 17.1% | 20.8% | -50.3% (active) | 7% (active) | 78.2 | 19.1 | 26.7 | 26.2 | 3.82% (active) | -32.9% (active) | 57.1 | 13.5% | 
